Common to all, as to experiment: PBM; 200 nM protein, PBS
Holding throughout (details): dsDNA, one strand shown

Experiment [1] deals with NKX2-5 (Homo sapiens, UniProt P52952 125-210, R139K).
The target of experiment [2] is HOXA4 (Homo sapiens, UniProt Q00056 201-287, W262R).
Experiment [3] concerns the target HOXA2 (Homo sapiens, UniProt O43364 129-215, R185T).
Experiment [4] concerns the target HOXA4 (Homo sapiens, UniProt Q00056 201-287, R217L).
Experiment [5] concerns the target HOXA2 (Homo sapiens, UniProt O43364 129-215, R185K).
Experiment [6] has as its target HOXA4 (Homo sapiens, UniProt Q00056 201-287).
The target in experiment [7] is HOXA2 (Homo sapiens, UniProt O43364 129-215, Y150S).
Sequence of HOXA2 (Homo sapiens, UniProt O43364 129-215, Y150S) (O43364 129-215 Y150S): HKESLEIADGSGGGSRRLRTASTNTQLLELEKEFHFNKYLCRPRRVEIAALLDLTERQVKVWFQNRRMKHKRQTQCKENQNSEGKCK
Experiment [8] has as its target HOXA4 (Homo sapiens, UniProt Q00056 201-287, W262F).
Experiment [9] has as its target HOXA2 (Homo sapiens, UniProt O43364 129-215).
Experiment [10] deals with NKX2-5 (Homo sapiens, UniProt P52952 125-210).
Sequence of NKX2-5 (Homo sapiens, UniProt P52952 125-210) (P52952 125-210): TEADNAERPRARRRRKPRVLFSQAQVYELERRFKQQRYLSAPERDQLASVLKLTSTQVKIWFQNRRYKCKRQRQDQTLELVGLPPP
The target in experiment [11] is ALX1 (Homo sapiens, UniProt Q15699 118-204, L144V).
Sequence of ALX1 (Homo sapiens, UniProt Q15699 118-204, L144V) (Q15699 118-204 L144V): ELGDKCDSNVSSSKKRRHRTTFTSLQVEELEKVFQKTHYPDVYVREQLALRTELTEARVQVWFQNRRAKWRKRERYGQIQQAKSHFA
Experiment [12] has as its target ALX1 (Homo sapiens, UniProt Q15699 118-204, L144R).
For experiment [13], the target named is ALX1 (Homo sapiens, UniProt Q15699 118-204).
Sequence of ALX1 (Homo sapiens, UniProt Q15699 118-204) (Q15699 118-204): as the sequence (Q15699 118-204 L144V) above, with V27L counted along it
Experiment [14] addresses HOXB6 (Homo sapiens, UniProt P17509 132-218, K202E).
Experiment [15] concerns the target T1, NKX2-6 (Homo sapiens, UniProt A6NCS4 118-204).
T1 sequence: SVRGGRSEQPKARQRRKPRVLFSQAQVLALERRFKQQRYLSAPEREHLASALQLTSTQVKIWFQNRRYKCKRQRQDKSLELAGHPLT

The target in experiment [16] is T2, NKX2-6 (Homo sapiens, UniProt A6NCS4 118-204, F151L).
T2 sequence: T1 sequence with F34L

For experiment [17], the target named is HOXB6 (Homo sapiens, UniProt P17509 132-218).
Sequence of HOXB6 (Homo sapiens, UniProt P17509 132-218) (P17509 132-218): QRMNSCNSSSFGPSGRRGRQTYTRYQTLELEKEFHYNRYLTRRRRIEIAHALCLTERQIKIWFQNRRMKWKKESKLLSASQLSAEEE
The target of experiment [18] is VAX1 (Homo sapiens, UniProt Q5SQQ9 86-172).
Sequence of VAX1 (Homo sapiens, UniProt Q5SQQ9 86-172) (Q5SQQ9 86-172): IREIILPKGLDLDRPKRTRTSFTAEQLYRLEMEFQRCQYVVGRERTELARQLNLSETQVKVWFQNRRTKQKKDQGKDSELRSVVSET
For experiment [19], the target named is VAX1 (Homo sapiens, UniProt Q5SQQ9 86-172, T142I).
Sequence of VAX1 (Homo sapiens, UniProt Q5SQQ9 86-172, T142I) (Q5SQQ9 86-172 T142I): as the sequence (Q5SQQ9 86-172) above, with T57I counted along it
Experiment [20] deals with VAX1 (Homo sapiens, UniProt Q5SQQ9 86-172, K157R).
Sequence of VAX1 (Homo sapiens, UniProt Q5SQQ9 86-172, K157R) (Q5SQQ9 86-172 K157R): as the sequence (Q5SQQ9 86-172) above, with K72R counted along it
Experiment [21] concerns the target HOXC9 (Homo sapiens, UniProt P31274 178-260, K195R).
In experiment [22] the target is HOXC9 (Homo sapiens, UniProt P31274 178-260).
Sequence of HOXC9 (Homo sapiens, UniProt P31274 178-260) (P31274 178-260): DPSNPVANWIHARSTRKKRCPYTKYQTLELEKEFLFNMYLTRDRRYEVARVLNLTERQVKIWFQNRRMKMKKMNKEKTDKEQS
Experiment [23] deals with ALX3 (Homo sapiens, UniProt O95076 139-225, N203Q).
Sequence of ALX3 (Homo sapiens, UniProt O95076 139-225, N203Q) (O95076 139-225 N203Q): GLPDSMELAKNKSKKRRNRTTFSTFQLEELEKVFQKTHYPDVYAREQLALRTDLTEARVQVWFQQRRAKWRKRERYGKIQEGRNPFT
For experiment [24], the target named is HOXC9 (Homo sapiens, UniProt P31274 178-260, R193K).
Sequence of HOXC9 (Homo sapiens, UniProt P31274 178-260, R193K) (P31274 178-260 R193K): as the sequence (P31274 178-260) above, with R16K counted along it
In experiment [25] the target is ALX3 (Homo sapiens, UniProt O95076 139-225).
Sequence of ALX3 (Homo sapiens, UniProt O95076 139-225) (O95076 139-225): as the sequence (O95076 139-225 N203Q) above, with Q65N counted along it
The target of experiment [26] is PROP1 (Homo sapiens, UniProt O75360 56-141).
Sequence of PROP1 (Homo sapiens, UniProt O75360 56-141) (O75360 56-141): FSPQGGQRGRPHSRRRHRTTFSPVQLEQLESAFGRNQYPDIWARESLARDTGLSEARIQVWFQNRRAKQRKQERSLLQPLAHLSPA
Experiment [27] concerns the target PROP1 (Homo sapiens, UniProt O75360 56-141, R99H).
Experiment [28] concerns the target ALX3 (Homo sapiens, UniProt O95076 139-225, L168Q).
Experiment [29] deals with HOXC9 (Homo sapiens, UniProt P31274 178-260, R222W).
Sequence of HOXC9 (Homo sapiens, UniProt P31274 178-260, R222W) (P31274 178-260 R222W): as the sequence (P31274 178-260) above, with R45W counted along it
Experiment [30] deals with ALX3 (Homo sapiens, UniProt O95076 139-225, L168V).
Sequence of ALX3 (Homo sapiens, UniProt O95076 139-225, L168V) (O95076 139-225 L168V): as the sequence (O95076 139-225 N203Q) above, with L30V, Q65N counted along it
In experiment [31] the target is PROP1 (Homo sapiens, UniProt O75360 56-141, F88S).
Sequence of PROP1 (Homo sapiens, UniProt O75360 56-141, F88S) (O75360 56-141 F88S): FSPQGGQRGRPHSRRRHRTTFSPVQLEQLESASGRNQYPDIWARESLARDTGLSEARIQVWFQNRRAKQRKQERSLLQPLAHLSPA
For experiment [32], the target named is ALX3 (Homo sapiens, UniProt O95076 139-225, N203S).
Sequence of ALX3 (Homo sapiens, UniProt O95076 139-225, N203S) (O95076 139-225 N203S): as the sequence (O95076 139-225 N203Q) above, with Q65S counted along it
Experiment [33] deals with HOXA7 (Homo sapiens, UniProt P31268 116-202).
Sequence of HOXA7 (Homo sapiens, UniProt P31268 116-202) (P31268 116-202): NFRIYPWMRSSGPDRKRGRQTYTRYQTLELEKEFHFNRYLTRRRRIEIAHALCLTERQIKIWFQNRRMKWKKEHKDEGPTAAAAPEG
Experiment [34] deals with HOXA7 (Homo sapiens, UniProt P31268 116-202, W177C).
Sequence of HOXA7 (Homo sapiens, UniProt P31268 116-202, W177C) (P31268 116-202 W177C): as the sequence (P31268 116-202) above, with W62C counted along it

Where a chain is given by its changes, count along the chain named.

Sequence of HOXA4 (Homo sapiens, UniProt Q00056 201-287, R217L) (Q00056 201-287 R217L): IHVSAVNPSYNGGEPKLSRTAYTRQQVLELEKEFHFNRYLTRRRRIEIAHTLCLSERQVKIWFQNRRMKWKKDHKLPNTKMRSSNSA
Sequence of HOXA4 (Homo sapiens, UniProt Q00056 201-287) (Q00056 201-287): as the sequence (Q00056 201-287 R217L) above, with L17R counted along it
Sequence of NKX2-5 (Homo sapiens, UniProt P52952 125-210, R139K) (P52952 125-210 R139K): as the sequence (P52952 125-210) above, with R15K counted along it
Sequence of HOXA4 (Homo sapiens, UniProt Q00056 201-287, W262F) (Q00056 201-287 W262F): as the sequence (Q00056 201-287 R217L) above, with L17R, W62F counted along it
Sequence of HOXA4 (Homo sapiens, UniProt Q00056 201-287, W262R) (Q00056 201-287 W262R): as the sequence (Q00056 201-287 R217L) above, with L17R, W62R counted along it
Sequence of HOXB6 (Homo sapiens, UniProt P17509 132-218, K202E) (P17509 132-218 K202E): as the sequence (P17509 132-218) above, with K71E counted along it
Sequence of HOXC9 (Homo sapiens, UniProt P31274 178-260, K195R) (P31274 178-260 K195R): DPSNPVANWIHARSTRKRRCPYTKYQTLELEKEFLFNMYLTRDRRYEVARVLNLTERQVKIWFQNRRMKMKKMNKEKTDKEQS
Sequence of PROP1 (Homo sapiens, UniProt O75360 56-141, R99H) (O75360 56-141 R99H): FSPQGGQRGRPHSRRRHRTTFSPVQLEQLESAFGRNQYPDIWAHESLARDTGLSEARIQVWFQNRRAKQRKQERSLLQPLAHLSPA
Sequence of ALX3 (Homo sapiens, UniProt O95076 139-225, L168Q) (O95076 139-225 L168Q): as the sequence (O95076 139-225 N203Q) above, with L30Q, Q65N counted along it
Sequence of ALX1 (Homo sapiens, UniProt Q15699 118-204, L144R) (Q15699 118-204 L144R): as the sequence (Q15699 118-204 L144V) above, with V27R counted along it
Sequence of HOXA2 (Homo sapiens, UniProt O43364 129-215, R185T) (O43364 129-215 R185T): as the sequence (O43364 129-215 Y150S) above, with S22Y, R57T counted along it
Sequence of HOXA2 (Homo sapiens, UniProt O43364 129-215) (O43364 129-215): as the sequence (O43364 129-215 Y150S) above, with S22Y counted along it
Sequence of HOXA2 (Homo sapiens, UniProt O43364 129-215, R185K) (O43364 129-215 R185K): as the sequence (O43364 129-215 Y150S) above, with S22Y, R57K counted along it

Take CCCCCAAC: the binding signal in the experiment with NKX2-5 [1] was 8.66 upbm affinity estimate (log intensity, higher = more binding, comparable within an allelic series); in the experiment with HOXA4 [2], 9.78 upbm affinity estimate (log intensity, higher = more binding, comparable within an allelic series); with HOXA2 [3], 6.99 upbm affinity estimate (log intensity, higher = more binding, comparable within an allelic series); in the experiment with HOXA4 [4] it was 9.67 upbm affinity estimate (log intensity, higher = more binding, comparable within an allelic series); in the experiment with HOXA2 [5], 10.3 upbm affinity estimate (log intensity, higher = more binding, comparable within an allelic series); with HOXA4 [6], 9.61 upbm affinity estimate (log intensity, higher = more binding, comparable within an allelic series). Also, the binding signal is 10.3 upbm affinity estimate (log intensity, higher = more binding, comparable within an allelic series) with HOXA2 [7]; 9.75 upbm affinity estimate (log intensity, higher = more binding, comparable within an allelic series) with HOXA4 [8]; 6.95 upbm affinity estimate (log intensity, higher = more binding, comparable within an allelic series) with HOXA2 [9]; 8.6 upbm affinity estimate (log intensity, higher = more binding, comparable within an allelic series) with NKX2-5 [10].

On to CCCAACGG, for which the binding signal is 8.75 upbm affinity estimate (log intensity, higher = more binding, comparable within an allelic series) with NKX2-5 [1]; 9.93 upbm affinity estimate (log intensity, higher = more binding, comparable within an allelic series) in the experiment with HOXA4 [2]; 9.99 upbm affinity estimate (log intensity, higher = more binding, comparable within an allelic series) in the experiment with HOXA4 [4]; 6.54 upbm affinity estimate (log intensity, higher = more binding, comparable within an allelic series) in the experiment with ALX1 [11]; 6.52 upbm affinity estimate (log intensity, higher = more binding, comparable within an allelic series) with ALX1 [12]; 9.83 upbm affinity estimate (log intensity, higher = more binding, comparable within an allelic series) with HOXA4 [6]. Further, the binding signal with ALX1 [13] was 6.46 upbm affinity estimate (log intensity, higher = more binding, comparable within an allelic series); with HOXA4 [8] it was 10 upbm affinity estimate (log intensity, higher = more binding, comparable within an allelic series); with NKX2-5 [10] it was 8.76 upbm affinity estimate (log intensity, higher = more binding, comparable within an allelic series).

On to TCACTTAA, for which the binding signal with NKX2-5 [1] was 12.2 upbm affinity estimate (log intensity, higher = more binding, comparable within an allelic series); with HOXB6 [14] it was 9.72 upbm affinity estimate (log intensity, higher = more binding, comparable within an allelic series); in the experiment with NKX2-6 [15], 13.4 upbm affinity estimate (log intensity, higher = more binding, comparable within an allelic series); with NKX2-6 [16], 10.6 upbm affinity estimate (log intensity, higher = more binding, comparable within an allelic series); with NKX2-5 [10], 12.3 upbm affinity estimate (log intensity, higher = more binding, comparable within an allelic series); with HOXB6 [17] it was 10.7 upbm affinity estimate (log intensity, higher = more binding, comparable within an allelic series).

For CAGCCCCC, the binding signal with NKX2-5 [1] was 8.75 upbm affinity estimate (log intensity, higher = more binding, comparable within an allelic series); with HOXA4 [2], 9.74 upbm affinity estimate (log intensity, higher = more binding, comparable within an allelic series); with HOXA4 [4], 9.65 upbm affinity estimate (log intensity, higher = more binding, comparable within an allelic series); with HOXA4 [6], 9.71 upbm affinity estimate (log intensity, higher = more binding, comparable within an allelic series); in the experiment with VAX1 [18], 7.33 upbm affinity estimate (log intensity, higher = more binding, comparable within an allelic series); with VAX1 [19] it was 7.4 upbm affinity estimate (log intensity, higher = more binding, comparable within an allelic series). Further, the binding signal is 9.62 upbm affinity estimate (log intensity, higher = more binding, comparable within an allelic series) in the experiment with HOXA4 [8]; 7.13 upbm affinity estimate (log intensity, higher = more binding, comparable within an allelic series) with VAX1 [20]; 8.67 upbm affinity estimate (log intensity, higher = more binding, comparable within an allelic series) in the experiment with NKX2-5 [10].

For ACGGGGGC, the binding signal was 9.14 upbm affinity estimate (log intensity, higher = more binding, comparable within an allelic series) in the experiment with NKX2-5 [1]; 9.65 upbm affinity estimate (log intensity, higher = more binding, comparable within an allelic series) in the experiment with HOXC9 [21]; 9.77 upbm affinity estimate (log intensity, higher = more binding, comparable within an allelic series) with HOXC9 [22]; 7.66 upbm affinity estimate (log intensity, higher = more binding, comparable within an allelic series) with ALX3 [23]; 9.64 upbm affinity estimate (log intensity, higher = more binding, comparable within an allelic series) in the experiment with HOXC9 [24]; 7.79 upbm affinity estimate (log intensity, higher = more binding, comparable within an allelic series) with ALX3 [25]. Besides, the binding signal in the experiment with PROP1 [26] is 6.75 upbm affinity estimate (log intensity, higher = more binding, comparable within an allelic series); with PROP1 [27], 6.67 upbm affinity estimate (log intensity, higher = more binding, comparable within an allelic series); with ALX3 [28], 7.65 upbm affinity estimate (log intensity, higher = more binding, comparable within an allelic series); with HOXC9 [29], 9.54 upbm affinity estimate (log intensity, higher = more binding, comparable within an allelic series); with ALX3 [30], 7.65 upbm affinity estimate (log intensity, higher = more binding, comparable within an allelic series); in the experiment with PROP1 [31] it was 6.19 upbm affinity estimate (log intensity, higher = more binding, comparable within an allelic series). Further, the binding signal with ALX3 [32] was 7.62 upbm affinity estimate (log intensity, higher = more binding, comparable within an allelic series); with NKX2-5 [10], 9.01 upbm affinity estimate (log intensity, higher = more binding, comparable within an allelic series).

For ACCGGTCC, the binding signal with NKX2-5 [1] is 8.75 upbm affinity estimate (log intensity, higher = more binding, comparable within an allelic series); with HOXA7 [33] it was 8.49 upbm affinity estimate (log intensity, higher = more binding, comparable within an allelic series); with HOXA7 [34], 8.3 upbm affinity estimate (log intensity, higher = more binding, comparable within an allelic series); with NKX2-5 [10], 8.88 upbm affinity estimate (log intensity, higher = more binding, comparable within an allelic series).

Turning to CAGAGCCG, the binding signal was 8.74 upbm affinity estimate (log intensity, higher = more binding, comparable within an allelic series) with NKX2-5 [1]; 8.45 upbm affinity estimate (log intensity, higher = more binding, comparable within an allelic series) in the experiment with HOXA7 [33]; 8.99 upbm affinity estimate (log intensity, higher = more binding, comparable within an allelic series) in the experiment with HOXB6 [14]; 8.36 upbm affinity estimate (log intensity, higher = more binding, comparable within an allelic series) in the experiment with HOXA7 [34]; 8.8 upbm affinity estimate (log intensity, higher = more binding, comparable within an allelic series) with NKX2-5 [10]; 9 upbm affinity estimate (log intensity, higher = more binding, comparable within an allelic series) with HOXB6 [17].

For ACCGTGTC, the binding signal with NKX2-5 [1] was 8.73 upbm affinity estimate (log intensity, higher = more binding, comparable within an allelic series); with HOXA7 [33], 8.54 upbm affinity estimate (log intensity, higher = more binding, comparable within an allelic series); with HOXA7 [34], 8.46 upbm affinity estimate (log intensity, higher = more binding, comparable within an allelic series); in the experiment with NKX2-5 [10], 8.93 upbm affinity estimate (log intensity, higher = more binding, comparable within an allelic series).
